Assay results reported in the supplement of paper PMC10849652.
Targets with a hit are over-represented here; the source holds about 8,800 in all. About 0.5% of all pairs of compound and target were hits.

Legend:
Assay in all cases: log2 fold change, soluble protein after heating vs DMSO (PISA); higher = thermal stabilisation; K562 lysate, 10 uM; active = over 0.2 and 3.5 SD of the protein, either way, in both replicates (recomputed)
[1] = compound: C=CC(=O)N1CCC[C@@H](n2nc(-c3ccc(Oc4ccccc4)cc3)c3c(N)ncnc32)C1 [ibrutinib]
In short: (§1)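 Pellets of K562 cells were dounce-homogenised in PBS pH 7.4 with 1 mM MgCl2, and the crude extract was held at 1 mg/mL protein for a 30 min treatment with 10 μM compound. Aliquots were heated for 3 min over 48°C-58°C and pooled before NP-40 was added to 0.5% at 4°C. The supernatant from 21,000xg for 90 min was quantified by TMTpro 16plex LC-MS/MS with channel sums equalised. Values are reported from duplicates as log-two fold change in thermal stability relative to solvent controls.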

[2] = compound: CC(=O)c1cnc2ccc(-c3cc(Cl)c(O)c(Cl)c3)nc2c1N[C@H]1CC[C@H](CN(C)C)CC1
In short: as §1

[3] = compound: CC(C)(C)Cn1c(N)nc2ccc(-c3[nH]c(C(C)(C)C)nc3-c3ccc(F)cc3)nc21 [ralimetinib]
In short: as §1

[4] = compound: CC(C)(O)CC(=O)NCCn1ccc2ncnc(Nc3ccc(Oc4cccc(C(F)(F)F)c4)c(Cl)c3)c21
In short: as §1

[5] = compound: CC(C)C1=C2N=C(C=C(N2N=C1)NCC3=CC=CC=C3)NCCCCCCN
In short: as §1

[6] = compound: CC1=C(C(CC(=O)N1)C2=CC=C(C=C2)C(F)(F)F)C(=O)NC3=C(C=C4C(=C3)C=NN4)F
In short: as §1

[7] = compound: CC1=C(C2=C(C=C1)C(=O)C3=CC=CC=C3N2CCCN)C
In short: as §1

[8] = compound: CC1=C(C=C(C=C1)NC(=O)C2=CC(=CC=C2)C(C)(C)C#N)NC3=CC4=C(C=C3)N=CN(C4=O)C
In short: as §1

[9] = compound: CC1=C(C=C(C=C1)NC(=O)C2=CC(=CC=C2)N(C)C)NC(=O)C3=CC=C(C=C3)O
In short: as §1

[10] = compound: CC1=CC=C(C=C1)SC2=C3C=C(SC3=CN=C2)C(=O)N
In short: as §1

Measured: log2 fold change

RABGGTB (UniProt P53611)
inactive: [1] -0.017 | [2] -0.042 | [3] 0.018 | [4] -0.052 | [5] 0.015 | [6] -0.002 | [7] -0.006 | [8] -0.013 | [9] 0.048 | [10] 0.013

SDHA (UniProt P31040)
inactive: [1] -0.015 | [2] 0 | [3] 0.043 | [4] 0.049 | [5] -0.01 | [6] 0.004 | [7] 0.008 | [8] 0.014 | [9] -0.015 | [10] 0.002

RBM5 (UniProt P52756)
inactive: [1] -0.017 | [2] 0.03 | [3] 0.004 | [4] 0.042 | [5] -0.141 | [6] -0.004 | [7] 0.065 | [8] 0.035 | [9] -0.007 | [10] -0.06

SASS6 (UniProt Q6UVJ0)
inactive: [1] -0.006 | [2] 0.023 | [3] -0.006 | [4] -0.056 | [5] -0.017 | [6] 0.024 | [7] 0.007 | [8] 0.015 | [9] 0.001 | [10] -0.021

REEP5 (UniProt Q00765)
UniProt Q00765, sequence (Q00765 whole entry, looked up): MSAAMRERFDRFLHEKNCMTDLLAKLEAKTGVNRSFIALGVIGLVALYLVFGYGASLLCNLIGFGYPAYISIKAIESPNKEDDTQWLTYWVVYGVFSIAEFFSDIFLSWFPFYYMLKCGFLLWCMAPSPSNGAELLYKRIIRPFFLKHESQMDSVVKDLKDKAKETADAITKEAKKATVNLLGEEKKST
inactive: [1] 0.043 | [2] 0.004 | [3] -0.014 | [4] -0.01 | [5] -0.037 | [6] 0.017 | [7] -0.039 | [8] 0.004 | [9] -0.016 | [10] -0.042

RBSN (UniProt Q9H1K0)
inactive: [1] 0.018 | [2] 0.043 | [3] -0.014 | [4] -0.007 | [5] 0.043 | [6] 0.025 | [7] -0.032 | [8] 0.044 | [9] 0.003 | [10] 0.035

SESN2 (UniProt P58004)
inactive: [1] -0.001 | [2] -0.038 | [3] 0.018 | [4] 0.007 | [5] 0.019 | [6] -0.051 | [7] -0.064 | [8] 0.008 | [9] 0.078 | [10] 0.205

RAB3IL1 (UniProt E9PK89)
inactive: [1] 0.066 | [2] 0.045 | [3] -0.028 | [4] -0.08 | [5] -0.069 | [6] 0.052 | [7] 0.071 | [8] 0.025 | [9] 0.135 | [10] -0.031

RAB1B (UniProt Q9H0U4)
UniProt Q9H0U4, sequence (Q9H0U4 whole entry, looked up): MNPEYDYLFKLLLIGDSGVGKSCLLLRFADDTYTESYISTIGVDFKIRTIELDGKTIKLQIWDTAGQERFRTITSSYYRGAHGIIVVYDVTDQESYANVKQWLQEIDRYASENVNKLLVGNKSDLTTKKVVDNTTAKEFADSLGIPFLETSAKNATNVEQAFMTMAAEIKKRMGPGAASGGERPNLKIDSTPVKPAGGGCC
inactive: [1] -0.011 | [2] -0.01 | [3] -0.014 | [4] -0.012 | [5] -0.006 | [6] 0.02 | [7] -0.014 | [8] -0.036 | [9] -0.011 | [10] -0.006

RAB21 (UniProt Q9UL25)
UniProt Q9UL25, sequence (Q9UL25 whole entry, looked up): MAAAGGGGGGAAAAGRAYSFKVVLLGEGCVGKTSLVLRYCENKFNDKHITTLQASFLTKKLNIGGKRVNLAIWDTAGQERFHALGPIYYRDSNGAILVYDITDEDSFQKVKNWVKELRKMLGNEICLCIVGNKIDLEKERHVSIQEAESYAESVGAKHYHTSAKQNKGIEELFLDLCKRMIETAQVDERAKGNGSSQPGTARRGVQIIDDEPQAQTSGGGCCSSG
inactive: [1] 0.026 | [2] -0.004 | [3] 0.057 | [4] -0.02 | [5] -0.002 | [6] 0.019 | [7] 0.021 | [8] -0.023 | [9] -0.002 | [10] 0.015

ROCK1 (UniProt Q13464)
UniProt Q13464, sequence (Q13464 whole entry, looked up): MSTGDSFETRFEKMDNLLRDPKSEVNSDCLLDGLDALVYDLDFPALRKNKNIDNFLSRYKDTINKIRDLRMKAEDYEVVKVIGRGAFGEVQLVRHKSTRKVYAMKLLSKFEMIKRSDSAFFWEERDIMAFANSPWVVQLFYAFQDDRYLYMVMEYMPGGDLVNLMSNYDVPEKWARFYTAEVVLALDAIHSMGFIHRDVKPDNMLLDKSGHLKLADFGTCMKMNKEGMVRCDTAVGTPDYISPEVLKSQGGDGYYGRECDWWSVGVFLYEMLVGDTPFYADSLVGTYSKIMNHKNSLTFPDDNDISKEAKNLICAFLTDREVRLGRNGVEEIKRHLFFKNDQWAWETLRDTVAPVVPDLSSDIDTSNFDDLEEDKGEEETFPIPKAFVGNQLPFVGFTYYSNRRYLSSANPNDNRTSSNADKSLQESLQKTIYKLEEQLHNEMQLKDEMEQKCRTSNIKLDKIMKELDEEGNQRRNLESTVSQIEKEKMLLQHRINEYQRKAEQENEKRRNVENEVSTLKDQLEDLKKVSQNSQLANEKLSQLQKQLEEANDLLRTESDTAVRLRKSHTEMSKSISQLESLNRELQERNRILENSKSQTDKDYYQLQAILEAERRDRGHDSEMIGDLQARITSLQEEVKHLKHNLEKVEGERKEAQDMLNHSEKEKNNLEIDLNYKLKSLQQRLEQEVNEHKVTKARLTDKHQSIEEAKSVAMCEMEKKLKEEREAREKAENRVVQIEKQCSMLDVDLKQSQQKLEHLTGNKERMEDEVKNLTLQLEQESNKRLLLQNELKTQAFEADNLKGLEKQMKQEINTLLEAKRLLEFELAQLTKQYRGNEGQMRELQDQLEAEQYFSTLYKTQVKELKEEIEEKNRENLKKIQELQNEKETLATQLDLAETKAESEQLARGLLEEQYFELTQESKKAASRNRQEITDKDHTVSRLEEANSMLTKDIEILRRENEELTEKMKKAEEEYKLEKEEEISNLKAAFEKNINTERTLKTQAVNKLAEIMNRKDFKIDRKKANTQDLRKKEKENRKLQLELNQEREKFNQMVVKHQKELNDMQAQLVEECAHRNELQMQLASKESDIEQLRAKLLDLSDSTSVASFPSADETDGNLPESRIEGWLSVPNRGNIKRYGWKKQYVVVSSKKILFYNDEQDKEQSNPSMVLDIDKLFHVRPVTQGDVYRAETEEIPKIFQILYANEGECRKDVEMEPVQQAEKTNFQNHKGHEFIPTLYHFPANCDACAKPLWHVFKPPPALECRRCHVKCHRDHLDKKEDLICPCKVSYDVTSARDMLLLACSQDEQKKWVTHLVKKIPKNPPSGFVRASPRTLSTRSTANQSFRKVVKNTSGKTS
inactive: [1] -0.002 | [2] -0.027 | [3] -0.005 | [4] -0.021 | [5] -0.003 | [6] 0.096 | [7] -0.041 | [8] 0.006 | [9] 0.024 | [10] 0.002

REL isoform 2 (UniProt Q04864)
UniProt Q04864, sequence (Q04864 whole entry, looked up): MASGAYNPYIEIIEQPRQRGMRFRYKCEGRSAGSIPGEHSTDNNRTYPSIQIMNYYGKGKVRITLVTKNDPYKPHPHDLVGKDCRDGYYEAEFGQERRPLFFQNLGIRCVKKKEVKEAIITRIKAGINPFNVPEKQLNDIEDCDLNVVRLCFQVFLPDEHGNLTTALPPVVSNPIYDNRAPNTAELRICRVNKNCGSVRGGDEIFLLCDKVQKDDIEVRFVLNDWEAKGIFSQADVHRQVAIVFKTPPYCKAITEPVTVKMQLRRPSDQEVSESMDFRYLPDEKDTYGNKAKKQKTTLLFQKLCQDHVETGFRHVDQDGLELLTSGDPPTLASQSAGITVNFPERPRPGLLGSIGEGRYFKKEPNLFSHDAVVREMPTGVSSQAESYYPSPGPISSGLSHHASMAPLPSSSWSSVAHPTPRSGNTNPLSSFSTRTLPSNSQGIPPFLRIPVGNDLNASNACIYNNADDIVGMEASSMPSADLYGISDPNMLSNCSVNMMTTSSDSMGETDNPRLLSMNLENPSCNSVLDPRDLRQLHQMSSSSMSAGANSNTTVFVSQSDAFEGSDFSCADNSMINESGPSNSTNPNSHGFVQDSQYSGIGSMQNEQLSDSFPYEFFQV
inactive: [1] 0.032 | [2] 0.015 | [3] 0.06 | [4] -0.003 | [5] 0.005 | [6] -0.018 | [7] 0.038 | [8] 0.022 | [9] -0.023 | [10] 0.049

QTRT2 isoform 4 (UniProt Q9H974)
inactive: [1] 0.01 | [2] 0.002 | [3] 0.014 | [4] -0.028 | [5] -0.014 | [6] -0.035 | [7] 0.006 | [8] -0.025 | [9] -0.003 | [10] -0.013

RNF149 (UniProt Q8NC42)
UniProt Q8NC42, sequence (Q8NC42 whole entry, looked up): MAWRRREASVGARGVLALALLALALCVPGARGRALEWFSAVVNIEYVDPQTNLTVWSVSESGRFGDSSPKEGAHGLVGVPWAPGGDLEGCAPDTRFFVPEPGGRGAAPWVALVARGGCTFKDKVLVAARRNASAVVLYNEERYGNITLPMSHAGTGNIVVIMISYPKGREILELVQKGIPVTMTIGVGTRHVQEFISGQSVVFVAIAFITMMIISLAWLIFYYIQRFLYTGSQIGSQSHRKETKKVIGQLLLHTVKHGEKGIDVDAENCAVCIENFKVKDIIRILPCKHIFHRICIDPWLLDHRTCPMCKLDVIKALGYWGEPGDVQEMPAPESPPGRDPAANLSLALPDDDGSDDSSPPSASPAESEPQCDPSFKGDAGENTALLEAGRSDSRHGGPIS
inactive: [1] 0.04 | [2] 0.023 | [3] 0.044 | [4] -0.041 | [5] -0.005 | [6] -0.021 | [7] 0.001 | [8] -0.014 | [9] 0.113 | [10] 0.06

QRSL1 (UniProt Q9H0R6)
UniProt Q9H0R6, sequence (Q9H0R6 whole entry, looked up): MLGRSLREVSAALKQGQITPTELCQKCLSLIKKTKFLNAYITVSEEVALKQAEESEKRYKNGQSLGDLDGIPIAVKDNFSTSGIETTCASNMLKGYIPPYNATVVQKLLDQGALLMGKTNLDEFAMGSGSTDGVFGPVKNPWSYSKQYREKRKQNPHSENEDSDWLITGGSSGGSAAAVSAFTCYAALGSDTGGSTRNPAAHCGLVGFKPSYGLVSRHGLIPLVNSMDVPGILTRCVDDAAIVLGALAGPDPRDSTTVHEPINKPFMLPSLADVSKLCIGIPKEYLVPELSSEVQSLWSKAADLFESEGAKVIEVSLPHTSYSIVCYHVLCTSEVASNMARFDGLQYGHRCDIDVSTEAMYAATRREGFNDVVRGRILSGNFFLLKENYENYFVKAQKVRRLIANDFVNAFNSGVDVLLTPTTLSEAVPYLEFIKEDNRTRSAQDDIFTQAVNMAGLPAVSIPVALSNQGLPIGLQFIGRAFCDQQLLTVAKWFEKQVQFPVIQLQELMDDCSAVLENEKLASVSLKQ
inactive: [1] -0.171 | [2] -0.059 | [3] 0.018 | [4] -0.064 | [5] 0.066 | [6] -0.003 | [7] -0.073 | [8] -0.041 | [9] 0.027 | [10] 0.076

RNF181 (UniProt Q9P0P0)
UniProt Q9P0P0, sequence (Q9P0P0 whole entry, looked up): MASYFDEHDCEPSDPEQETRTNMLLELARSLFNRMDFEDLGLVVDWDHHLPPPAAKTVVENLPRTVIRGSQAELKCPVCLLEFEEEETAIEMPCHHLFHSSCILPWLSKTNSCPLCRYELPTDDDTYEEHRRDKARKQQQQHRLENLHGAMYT
inactive: [1] 0.043 | [2] -0.024 | [3] -0.001 | [4] -0.006 | [5] -0.005 | [6] -0.056 | [7] 0.008 | [8] 0.03 | [9] 0 | [10] 0.013

RBBP7 isoform 2 (UniProt Q16576)
inactive: [1] 0.016 | [2] 0.043 | [3] 0.062 | [4] 0.042 | [5] -0.028 | [6] -0.029 | [7] 0.011 | [8] -0.002 | [9] -0.001 | [10] 0.034

RBM23 isoform 2 (UniProt Q86U06)
inactive: [1] -0.125 | [2] -0.014 | [3] 0.041 | [4] -0.096 | [5] 0.081 | [6] 0.151 | [7] -0.122 | [8] 0.112 | [9] -0.022 | [10] 0.05

RIC1 (UniProt Q4ADV7)
inactive: [1] -0.129 | [2] -0.052 | [3] 0.046 | [4] -0.074 | [5] 0.038 | [6] -0.032 | [7] -0.065 | [8] 0.113 | [9] 0.027 | [10] -0.006

RAC2 (UniProt P15153)
inactive: [1] 0.094 | [2] -0.04 | [3] 0.07 | [4] -0.027 | [5] 0.047 | [6] -0.005 | [7] 0.017 | [8] -0.022 | [9] 0.045 | [10] -0.014

RASA2 (UniProt Q15283)
inactive: [1] 0.034 | [2] -0.011 | [3] 0.006 | [4] -0.038 | [5] 0.014 | [6] 0.023 | [7] 0.004 | [8] 0.033 | [9] 0.019 | [10] -0.013

RABEPK (UniProt Q7Z6M1)
UniProt Q7Z6M1, sequence (Q7Z6M1 whole entry, looked up): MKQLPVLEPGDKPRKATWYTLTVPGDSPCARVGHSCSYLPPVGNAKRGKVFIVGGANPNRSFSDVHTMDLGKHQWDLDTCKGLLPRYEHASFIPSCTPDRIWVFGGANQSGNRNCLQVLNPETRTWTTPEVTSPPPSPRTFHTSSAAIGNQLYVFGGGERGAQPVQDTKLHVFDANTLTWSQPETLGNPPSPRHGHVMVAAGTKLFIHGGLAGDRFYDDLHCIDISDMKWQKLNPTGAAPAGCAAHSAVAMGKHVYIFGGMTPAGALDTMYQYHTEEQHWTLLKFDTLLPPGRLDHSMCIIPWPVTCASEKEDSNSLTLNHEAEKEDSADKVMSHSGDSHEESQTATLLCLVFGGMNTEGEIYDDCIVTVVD
inactive: [1] 0 | [2] -0.002 | [3] 0.01 | [4] -0.006 | [5] 0.018 | [6] -0.009 | [7] -0.007 | [8] 0.008 | [9] 0.001 | [10] 0

RNF113A (UniProt O15541)
UniProt O15541, sequence (O15541 whole entry, looked up): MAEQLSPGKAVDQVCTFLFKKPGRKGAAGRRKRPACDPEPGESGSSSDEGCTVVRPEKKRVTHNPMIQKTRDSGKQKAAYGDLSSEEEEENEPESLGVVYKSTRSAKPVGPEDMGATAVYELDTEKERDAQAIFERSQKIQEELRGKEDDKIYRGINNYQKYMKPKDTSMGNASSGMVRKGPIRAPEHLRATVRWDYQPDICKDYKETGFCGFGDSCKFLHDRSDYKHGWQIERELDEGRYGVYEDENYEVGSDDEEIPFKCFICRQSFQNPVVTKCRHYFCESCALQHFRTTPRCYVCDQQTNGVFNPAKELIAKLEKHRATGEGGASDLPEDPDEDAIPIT
inactive: [1] 0.009 | [2] -0.003 | [3] 0.005 | [4] -0.049 | [5] 0.111 | [6] 0.015 | [7] -0.038 | [8] 0.024 | [9] 0.017 | [10] -0.03

RPS6KA1 (UniProt Q15418)
inactive: [1] 0.047 | [3] 0.32 | [4] -0.077 | [5] -0.011 | [6] -0.032 | [7] -0.035 | [8] -0.043 | [9] -0.052 | [10] -0.023
active: [2] 0.555

RNF213, A0A0A0MTC1
inactive: [1] 0.015 | [2] 0.006 | [3] -0.001 | [4] -0.014 | [5] 0.007 | [6] 0.014 | [7] 0.008 | [8] 0.014 | [9] 0.042 | [10] 0.022

S100A11 (UniProt P31949)
inactive: [1] -0.011 | [2] -0.049 | [3] -0.009 | [4] -0.017 | [5] -0.02 | [6] -0.024 | [7] 0.003 | [8] 0.058 | [9] 0.028 | [10] 0.037

RIOK1 (UniProt Q9BRS2)
UniProt Q9BRS2, sequence (Q9BRS2 whole entry, looked up): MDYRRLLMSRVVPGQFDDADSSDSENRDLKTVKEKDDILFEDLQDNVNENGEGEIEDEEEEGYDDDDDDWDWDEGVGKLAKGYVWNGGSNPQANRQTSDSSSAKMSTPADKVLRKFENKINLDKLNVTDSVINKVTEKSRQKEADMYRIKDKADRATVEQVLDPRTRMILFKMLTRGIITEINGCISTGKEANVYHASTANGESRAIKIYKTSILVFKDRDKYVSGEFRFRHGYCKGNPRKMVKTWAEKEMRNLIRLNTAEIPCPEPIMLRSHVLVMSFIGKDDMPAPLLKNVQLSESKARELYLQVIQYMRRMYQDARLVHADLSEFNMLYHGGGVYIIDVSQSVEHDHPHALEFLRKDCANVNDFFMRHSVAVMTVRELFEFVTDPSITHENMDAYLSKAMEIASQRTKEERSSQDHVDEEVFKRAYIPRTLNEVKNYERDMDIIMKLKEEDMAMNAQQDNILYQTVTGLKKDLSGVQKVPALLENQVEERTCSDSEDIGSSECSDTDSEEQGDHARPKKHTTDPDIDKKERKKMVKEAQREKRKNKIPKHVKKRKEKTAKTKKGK
inactive: [1] 0.006 | [2] 0.251 | [3] 0.002 | [4] -0.003 | [5] -0.005 | [6] 0.004 | [7] -0.009 | [8] 0.015 | [9] -0.009 | [10] 0.249

SCO1 (UniProt O75880)
inactive: [1] 0.029 | [2] 0.006 | [3] -0.006 | [4] -0.072 | [5] -0.11 | [6] 0.044 | [7] -0.011 | [8] 0.021 | [9] -0.065 | [10] -0.023

SERPINI1 (UniProt Q99574)
inactive: [1] 0.063 | [2] 0.075 | [3] 0.001 | [4] 0.024 | [5] 0.005 | [6] 0.056 | [7] 0.004 | [8] -0.024 | [9] -0.028 | [10] -0.054
